The values below come from PubChem BioAssay AID902 (National Center for Advancing Translational Sciences (NCATS), 2007).

Structures are written as SMILES. Hit rate of the full screen: of about 130,000 compounds, about 1,900 (1.5%) were called active. About 5% were inconclusive and are not listed. The sample as a whole holds a higher share of actives than the screen did. A number with no mark means an inactive call. Calls come from the whole dose curve; as a rule, active = well fitted cell-killing curve with a large enough effect; inconclusive = small, poorly fitted or top-dose-only effect; inactive = no such curve, though single readings can be large or run the other way.
% is set by controls: 0 for no effect and ±100 for the full control effect; potency is the fitted concentration of half-maximal effect.

This experiment in a line: qHTS Screen for Compounds that Selectively Target Cancer Cells with p53 Mutations: Cytotoxicity of p53ts Cells at the Nonpermissive Temperature. Note: nearly all actives have a fitted effect of over 55% in size. To be noted: H1299-p53A138V viability at 39C, ATP luminescence, 24 h; series mostly up to 46.1 µM; activity change, negative = cell killing: at the top concentration.
Take `c1c2c(cc3sc(N4CCCCC4)nc13)OCCO2`: the Potency was 2 µM (active).

For the compound `O=C(c1cc(-c2ccc(F)cc2)on1)N1CCN(c2ccc(F)cc2)CC1`, the “activity change, negative = cell killing” value was 9.22%.

As for `COc1ccc(-n2ncc3c(N4CCc5ccccc54)ncnc32)cc1`, the “activity change, negative = cell killing” value is -10.2%.

Turning to `COc1ccccc1Nc1c2c(nc3ccc(NC(=O)/C=C/c4cc(OC)c(OC)c(OC)c4)cc13)CCCC2`, the Potency is 15.8 µM (active).

Consider `Cc1ccn2c(Nc3ccc4c(c3)OCCO4)c(-c3ccc(C)s3)nc2c1`, for which the Potency was 12.6 µM (active).

As for `CSc1oc(-c2cccs2)nc1S(=O)(=O)c1ccc(Br)cc1`, the “activity change, negative = cell killing” value is 17.8%.

As to `CCC(=O)Oc1cccc(C(=O)Nc2ccc(-c3nnc(-c4ccco4)o3)cc2)c1`, the “activity change, negative = cell killing” value was -4.05%.

As for `O=C(CCS(=O)(=O)c1ccccc1)N(Cc1cccnc1)c1nc2c(F)cccc2s1`, the Potency was 31.6 µM (active).

For `Cc1ccccc1CSCCNC(=O)C1CCN(S(=O)(=O)Cc2ccccc2)CC1`, the “activity change, negative = cell killing” value is -6.07%.

Take `CN(c1nc2ccccc2n2c(-c3ccco3)nnc12)S(=O)(=O)c1ccccc1`: the “activity change, negative = cell killing” value is 1.85%.

Consider `COc1ccc(NC(=O)c2c(C)oc3c2CCCC3)cc1`, for which the “activity change, negative = cell killing” value is -9.84%.

For `COc1ccc(CNC(=O)CSc2n[nH]c(-c3ccc(F)cc3)n2)cc1`, the “activity change, negative = cell killing” value was -5.34%.

Turning to `Oc1c(C(c2ccccn2)N2CCOCC2)ccc2cccnc12` (configuration not stated), the Potency was 12.6 µM (active).

`CCc1ccc(CNC(=O)c2cc3cc4ccc(OC)cc4nc3o2)cc1`: the “activity change, negative = cell killing” value was 22.4%.

Consider `O=C(Nc1cccnc1)c1noc2c1CCCCC2`, for which the Potency is 12.6 µM (active).

For `COC(=O)c1nc2ccccc2s1`, the “activity change, negative = cell killing” value is 5.71%.

In the case of `CCCS(=O)(=O)c1c(Nc2ccccc2C)sc(C(=O)c2ccccc2)c1N`, the “activity change, negative = cell killing” value was -12.5%.

Take `Cc1ccccc1NC(=O)c1ccccc1`: the “activity change, negative = cell killing” value is 2.54%.

For the compound `CCOc1ccc(N(Cc2ccccc2)C(=O)c2nc(SCC)ncc2Cl)cc1`, the “activity change, negative = cell killing” value is -14.9%.

`COC(=O)Cc1cc(=O)n(-c2nc3ccccc3s2)[nH]1`: the “activity change, negative = cell killing” value was -2.65%.

On to `Cc1ccc2nc(-c3ccc(O)cc3)c(Nc3ccc4c(c3)OCO4)n2c1`, for which the “activity change, negative = cell killing” value is 29.2%.

Take `c1ccc(-n2ncc(-c3nn[nH]n3)n2)cc1`: the “activity change, negative = cell killing” value was -2.58%.

Consider `Cc1nc2ccn(Cc3cccs3)c(=O)c2cc1C(=O)NCc1ccc(Cl)cc1`, for which the “activity change, negative = cell killing” value was -19%.

Regarding `Cc1c(NC(=O)Cc2ccccc2)cccc1-c1nc2cccnc2s1`, the “activity change, negative = cell killing” value was 0.432%.

As to `O=c1oc2cc(O)ccc2cc1-c1ccc(F)cc1`, the “activity change, negative = cell killing” value was 7.63%.

For `NC(=O)c1ccccc1NC(=O)c1ccccc1F`, the “activity change, negative = cell killing” value is 5.04%.

In the case of `CCOC(=O)c1ccc(NC(=O)c2nc(SCc3ccc(F)cc3)ncc2Cl)cc1`, the “activity change, negative = cell killing” value was -9.35%.

Turning to `COc1ccc(CC(=O)NCCc2sc3nc(-c4ccc(OC)cc4)nn3c2C)cc1`, the “activity change, negative = cell killing” value is -18%.

For `COc1ccc(C(=O)Nc2onc3c2CCCC3)cc1`, the Potency is 10 µM (active).

In the case of `CCc1cccc(-n2nnc(-c3nsc(NC(=O)c4ccc(C)cc4)n3)c2C)c1`, the “activity change, negative = cell killing” value is 7.17%.

As to `Cc1ccc(Cl)cc1NC(=O)C1CCCN(c2cnccn2)C1` (configuration not stated), the “activity change, negative = cell killing” value was -7.25%.

In the case of `O=C(c1cccc(C(=O)N2CCc3ccccc32)n1)N1CCc2ccccc21`, the “activity change, negative = cell killing” value is 1.43%.

Take `COC(=O)c1ccc(C2C(C(=O)Nc3ccccc3)=C(C)Nc3nc4ccccc4n32)cc1` (configuration not stated): the Potency is 12.6 µM (active).

With `CCc1ccc2oc(-c3ccc(N)cc3)nc2c1`, the Potency was 10 µM (active).

With `COc1ccc(C)cc1NC(=O)CCc1c(C)nn(-c2ccc(N3CCOCC3)nn2)c1C`, the “activity change, negative = cell killing” value was -14.8%.

Consider `CCOc1ccc(NC(=O)c2c(NCc3cccc(OC)c3OC)sc3c2CCC3)cc1`, for which the “activity change, negative = cell killing” value is 27.5%.

`Cc1cccc2nc(-c3ccc(Cl)s3)c(Nc3ccc4c(c3)OCCO4)n12`: the “activity change, negative = cell killing” value is -25.1%.

For `COc1ccc(NC(=O)CN2CCCN(Cc3ccccc3)S2(=O)=O)cc1`, the “activity change, negative = cell killing” value was -4.26%.

`Cn1c(=O)nc2n(-c3ccc(Br)cc3)c3cccc(Cl)c3cc-2c1=O`: the “activity change, negative = cell killing” value was 8.85%.

For `CN1CCCC1CCO[C@@](C)(c1ccccc1)c1ccc(Cl)cc1` (some centres not stated), the “activity change, negative = cell killing” value was -25.6%.

Turning to `O=C(NCC(c1cccnc1)N1CCc2ccccc21)c1cccc(C(F)(F)F)c1` (configuration not stated), the “activity change, negative = cell killing” value is -29.6%.

Turning to `CCC(C)NC(=O)Cn1c(=O)n(-c2ccc(Cl)cc2)c(=O)c2c3c(sc21)CCCC3` (configuration not stated), the “activity change, negative = cell killing” value is -4.46%.

For `CC(=O)N1CCCc2cc(S(=O)(=O)N3CCC(C(=O)NCc4ccc(F)cc4)CC3)ccc21`, the “activity change, negative = cell killing” value is -25.5%.

Turning to `CCCN(CCC)CCNC(=O)Cn1cnc2sc(C)c(S(=O)(=O)N3CCC(C)CC3)c2c1=O`, the “activity change, negative = cell killing” value was 24.7%.

Regarding `Cc1nn2c3ccccc3nc2n(C)c1=O`, the “activity change, negative = cell killing” value was 0.337%.

In the case of `Cc1ccc(S(=O)(=O)/N=C(/Nc2ccccn2)c2ccc(Cl)cc2)cc1`, the “activity change, negative = cell killing” value was -15.9%.

In the case of `COc1ccc(Br)cc1CNC(=O)c1cc(=O)[nH]c2ccc(S(=O)(=O)N3CCCC3)cc12`, the “activity change, negative = cell killing” value is -16.2%.

As for `O=C(CN1C(=O)C2C3CCC(C3)C2C1=O)Oc1ccc2ccccc2c1` (configuration not stated), the “activity change, negative = cell killing” value is 26.2%.

Take `COc1ccc(-c2nc(-c3ccccc3)no2)c(OC)c1`: the Potency was 6.31 µM (active).

Consider `CC(C)S(=O)(=O)c1oc(-c2ccc(F)cc2)nc1S(=O)(=O)c1ccc(F)cc1`, for which the Potency was 3.16 µM (active).

For the compound `COc1ccc2cc(-c3nc(Cl)c4c5c(sc4n3)CC(C)CC5)c(=O)oc2c1` (configuration not stated), the “activity change, negative = cell killing” value is 8.48%.

As for `CCC(CC)c1nnc(NS(=O)(=O)Cc2ccccc2)s1`, the “activity change, negative = cell killing” value was 2.97%.
